HT1080 IDH1KD tx = toxicity to HT-1080 IDH1 knockdown cells (counter line); HT-1080 IDH1 knockdown viability, ATP luminescence, 48 h; Potency, µM (titrated, usually from 46.1 µM), for the others: top-dose activity, negative = toxicity, usual class: cytotoxic; hit rate 2% among 360,000; AID 686971;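 further: 0% = DMSO wells and -100% = cell-free medium wells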
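Assay cells: HT-1080 with IDH1 knockdown, 750 per well, RPMI/5% FBS. Exposure: 48 h at 37 °C following 2 h pre-incubation. Read: CellTiter-Glo luminescence; fitted concentration-response, curve class assigned.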
MCF10A rereplic = inducers of DNA re-replication in MCF 10A breast cells. MCF 10A DNA re-replication, Hoechst nuclear intensity, 48 h. Potency, µM (top dose mostly 46.1 µM), without a hit: top-dose activity, positive = re-replication, hits mostly activators. hit rate 2.9% among 350,000; further: % of control where 0% means no effect; nearly all actives have a fitted effect of over 50% in size
KB-3-1 cytotox = kills parental KB-3-1 adenocarcinoma cells | KB-3-1 viability, CellTiter-Glo ATP luminescence, 72 h | Potency, µM (doses to about 46.1 µM), actives largely listed as cytotoxic | hit rate 1.4% among 400,000 | AID 1347075; further: on the % scale 0 is the no-effect control and ±100 the full control effect; nearly all actives have a fitted effect of over 60% in size
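Parental KB-3-1 adenocarcinoma cells in phenol-red-free DMEM with 10% FBS were pin-treated with compounds at several concentrations, incubated 72 h at 37 °C, and viability read by CellTiter-Glo luminescence; concentration-effect curves were fitted after normalization.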
KB-V1 cytotox = KB-V1 MDR subline cytotoxicity; Potency, µM (top dose mostly 46.1 µM), hits mostly cytotoxic; KB-V1 MDR cells viability, CellTiter-Glo, 72 h; AID 1347076; hit rate 3.4% among 400,000; further: on the % scale 0 is the no-effect control and ±100 the full control effect; nearly all actives have a fitted effect of over 60% in size
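Luminescent ATP read-out (CellTiter-Glo, 10 min) measures survival of drug-selected KB-V1 MDR cells after 72 h, 37 degrees C compound exposure. Medium: phenol-red-free DMEM, 10% FBS. Values from fitted concentration-response curves.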
HT1080NT lethal = kills 2HG-producing HT-1080-NT fibrosarcoma cells. HT-1080-NT fibrosarcoma viability, CellTiter-Glo ATP luminescence, 48 h. Potency, µM (doses to about 46.1 µM), for the others: top-dose activity, negative = less viability, hits mostly cytotoxic. hit rate 1.6% among 360,000. AID 686970;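 further: NT is the 2HG producing partner of a matched IDH1 knockdown line; 0% = DMSO-treated cells and -100% = media-only wells without cells; nearly all actives have a fitted effect of over 55% in size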
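Luminescent CellTiter-Glo readout after 48 hours of compound exposure at 37 degrees C defined viability of HT-1080-NT cells. Activity was normalized to DMSO wells and cell-free media wells; concentration-response curves were fitted and assigned curve classes.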
SW480 rereplic = DNA re-replication induction in SW480 cells. SW480 DNA re-replication, Hoechst DNA content imaging, 48 h. Potency, µM (doses to about 46.1 µM), inactives show top-dose re-replication activation, hits mostly activators. hit rate 1.8% among 340,000. AID 624297; further: % of control where 0% means no effect; nearly all actives have a fitted effect of over 55% in size
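Cells (250 per well) received 23 nL compound or DMSO by pin tool and were kept 48 hr at 37 C, 5% CO2. Nuclei were then stained with Hoechst for 40 min and scanned for DNA content.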
Numbers without * were called inactive; i = inactive; ? = inconclusive; nt = not tested or not shown; [ ] = another dose, or the depositor's remark. Hits are enriched below; roughly 8% of the tested compounds scored in any of these assays. The call rests on the fitted dose curve; in most records, active means well fitted curve in the direction sought with a large enough effect; inconclusive means small, poorly fitted or top-dose-only effect, or another doubt; inactive means no such curve, though single readings can be large; an effect the other way counts as inactive or inconclusive. Potency means the concentration at half of the fitted maximal effect.

SMILES	HT1080 IDH1KD tx	MCF10A rereplic	KB-3-1 cytotox	KB-V1 cytotox	HT1080NT lethal	SW480 rereplic
Cc1ccc(CN(Cc2ccco2)C(=O)c2oc3ccc(C)cc3c2C)cc1	nt	nt	i	i	nt	nt
Cc1ccc2c(CN(C)Cc3cccc(Cl)c3)cc(=O)oc2c1C	?	21µM*	?	?	-27%	3%
O=C(NCc1ccccc1)c1cccc(COc2ccc(Cl)cc2)c1	-14%	8%	i	18µM*	-12%	9%
CC1CCc2nc3ccccc3c(C(=O)OCC(=O)N3CCc4ccccc43)c2C1 (centres undefined)	-3%	3%	?	2.1µM*	-14%	-2%
O=C(CSc1nnc(Cn2nnc(-c3ccccc3)n2)n1-c1ccccc1)Nc1ccc(F)cc1	7%	0%	i	i	7%	-4%
CCN(CC)C(=O)C1CCN(S(=O)(=O)c2cccc3nonc23)CC1	1%	13%	i	i	?	?
CS(=O)(=O)N1CCN(Cc2cc3nc(-c4cccc5[nH]ncc45)nc(N4CCOCC4)c3s2)CC1	nt	nt	5µM*	?	nt	nt
Cn1c(C(=O)N2CCN(c3cccc(C(F)(F)F)c3)CC2)cc2sccc21	?	?	i	i	-1%	23µM*
O=C(/C=C\c1ccco1)Nc1cc([N+](=O)[O-])ccc1F	?	?	4.1µM*	1.2µM*	1.5µM*	0.58µM*
COc1ccccc1NS(=O)(=O)c1cccc(C(=O)N2CCCCCCC2)c1	-2%	0%	i	16µM*	10%	-4%
O=C(COc1ccc(-n2cnnn2)cc1)Nc1ccc(F)c(F)c1	10%	-8%	nt	nt	4%	-22%
CN[C@H](C)CCC=C(C)C	nt	24µM*	i	i	nt	3%
CCCN1CCN(C(=O)c2ccc(Sc3ccc(C)cc3)c(NC(C)=O)c2)CC1	-20%	-10%	i	i	-13%	-9%
Cc1ccc(C)c(OCCC(=O)Nc2cccc(S(=O)(=O)NC3=NCCCCC3)c2)c1	-9%	?	i	i	3%	2%
CSc1nnc2n(-c3cccc(C)c3)c(=O)c3c4c(sc3n12)CCCC4	nt	nt	i	?	nt	nt
COc1ccc(OC)c(C2=NOC(C(=O)NCCN3CCOCC3)C2)c1 (centres undefined)	-1%	-1%	i	?	0%[9.24 µM]	-2%
COc1ccc(C(=O)C2CCN(C(=O)c3ccc(OC)cc3)CC2)cc1	?	12%	?	6.5µM*	1%	1%
O=C(CN1CCN(S(=O)(=O)c2ccc(Cl)cc2)CC1)Nc1ccc2c(c1)CCC2	-6%	22%	?	i	-2%	5%
Cc1ccc(S(=O)(=O)N2CCCCC2CCNC(=O)C(=O)NC2CC2)cc1 (centres undefined)	0%	7%	i	8.2µM*	-3%	4%
C/C=C/c1ccc(OCCCCNCc2ccco2)c(OC)c1	?	4%	?	i	-30%	?
CC1(C(=O)Nc2ccc3c(c2)OCO3)Cc2c(-c3cccc(C(F)(F)F)c3)ccnc2O1 (centres undefined)	12µM*	nt	?	?	?	nt
Cc1ccc(C(=O)Nc2cccc(-c3cnc4ccccc4n3)c2)cc1	20%	1%	i	i	-6%	-3%
c1ccc(-c2nc(-c3ccccn3)no2)cc1	10µM*	?	9.2µM*	16µM*	13µM*	2%
Cc1ccc(NP(=O)(Nc2ccc(C)cc2)Nc2ccc(C)cc2)cc1	-2%	21%	21µM*	?	-14%	?
COc1ccc(C(C(=O)NC2CCCC2)N(C(=O)c2ccco2)c2cc3c(cc2C(C)=O)OCO3)cc1OC (centres undefined)	6%	-4%	i	i	3%	-12%
SMILES	HT1080 IDH1KD tx	MCF10A rereplic	KB-3-1 cytotox	KB-V1 cytotox	HT1080NT lethal	SW480 rereplic
COC(=O)c1sc2ccccc2c1-n1cccc1C(=O)C(=O)Nc1ccc(Cl)cc1	0%	2%	?	12µM*	-2%	5%
CCc1ccccc1NC(=O)Nc1cc(F)ccc1F	4%	-1%	i	i	5%	29µM*
CCCCN1C2=NCCCN2c2cc(C)c(C)cc21	3%[9.24 µM]	0%	i	?	-11%	-2%
COCc1cc(=O)[nH]c(/N=C(\N)Nc2ccc(Oc3ccccc3)cc2)n1	3%	1%	i	18µM*	-15%	-4%
O=C(Nc1cccc(C(F)(F)F)c1)c1cc2c(=O)c3ccccc3oc2nc1C(F)(F)F	2%	8%	i	21µM*	-4%	-2%
Cc1ccccc1NC(=O)c1ccc(Cn2cc([N+](=O)[O-])cn2)o1	-1%	-5%	i	i	-2%	1%
Oc1ccccc1-c1n[nH]c(=S)n1Cc1ccccc1	-1%	-7%	i	i	-7%	-2%
C=CCSc1nccc(=O)[nH]1	15%	-1%	i	i	27%	-3%
CCCCn1c(SCC(=O)Nc2nnc(CC)s2)nc2ccccc2c1=O	3%	0%	i	?	3%	0%
Cc1cc(C)n(CC(=O)NC2C(=O)N3C(C(=O)O)=C(CSc4nnc(C)s4)CSC23)n1 (centres undefined)	4%	0.73µM*	i	i	4%	-6%
CC(/C=C/c1ccc(C)o1)=C\C(=O)O	-4%	23µM*	i	i	5%	9%
O=c1oc2ccccc2c(Nc2cc3ccccc3cc2O)c1[N+](=O)[O-]	?	2.1µM*	15µM*	?	?	?
O=Cc1ccc(Oc2ccc(F)cc2)nc1	4%	-1%	i	i	3%	-1%
CC(=O)c1cccc(N2C(=O)C3C(C(=O)Nc4cc(C)on4)C4(C)C=CC3(O4)C2C(=O)NC(C)(C)C)c1 (centres undefined)	9%	1%	i	i	4%	-10%
CNc1snc(C)c1C(=O)OCC(=O)Nc1ccc(C)cc1F	-23%	?	i	12µM*	-9%	-5%
O=C(NCCC(=O)N1CCN(c2cccc(Cl)c2)CC1)c1ccc(Br)cc1	?	?	i	23µM*	-3%	2%
CCc1ccc2c(c1)C(=O)C(=O)N2CCS(=O)(=O)c1ccccc1	0%	-8%	i	i	-8%	-6%
O=C(Nc1cccc(F)c1)c1sc(Cl)nc1-c1ccccc1	2%	?	i	i	-6%	-4%
CCOC(=O)Cc1csc(NC(=O)CSc2ncnc3c2cnn3-c2ccc(OC)cc2)n1	-2%	20%	i	i	4%	-3%
Cn1nccc1NC(=O)CSCC(=O)O	9%	8.2µM*	i	i	19%	-54%

Compound activity as filed in PubChem.
